Source: PubChem BioAssay (NCATS)
Where “and” joins values, the source holds several entries; their conditions need not be identical. Equal entries are not always repeated. Inconclusive results are not listed. Calls of active or inactive are those of the source. Calls come from the whole dose curve; as a rule, active = well fitted curve in the direction sought with a large enough effect; inconclusive = small, poorly fitted or top-dose-only effect, or another doubt; inactive = no such curve, though single readings can be large; an effect the other way counts as inactive or inconclusive.

Experiments:
[1] = biological target: Cellular tumor antigen p53 (Homo sapiens) (UniProt P04637); experiment: Primary qHTS for small molecule compounds that upregulate eGFP-tagged delta133p53alpha (in N-terminal) cells. (AID 2060322); details: NCI-H358 eGFP-delta133p53alpha fluorescence, 24 h; activation: stronger effect = higher value;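 note: series mostly up to about 56 µM; 0% = DMSO vehicle and 100% = reference activator; nearly all actives have a fitted effect of over 75% in size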
Chain of Cellular tumor antigen p53 (Homo sapiens) (P04637 whole entry, looked up): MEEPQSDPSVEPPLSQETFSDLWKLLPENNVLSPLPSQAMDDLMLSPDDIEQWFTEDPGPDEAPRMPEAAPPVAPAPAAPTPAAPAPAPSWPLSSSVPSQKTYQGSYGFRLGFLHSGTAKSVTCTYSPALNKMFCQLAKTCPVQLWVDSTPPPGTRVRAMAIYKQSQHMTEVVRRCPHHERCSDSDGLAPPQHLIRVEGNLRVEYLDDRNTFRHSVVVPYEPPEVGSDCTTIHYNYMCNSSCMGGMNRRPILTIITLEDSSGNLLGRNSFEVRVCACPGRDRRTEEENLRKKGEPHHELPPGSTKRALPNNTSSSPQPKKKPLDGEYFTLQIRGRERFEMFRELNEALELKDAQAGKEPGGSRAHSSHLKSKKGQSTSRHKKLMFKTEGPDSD
Outline: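 NCI-H358 cells pre-induced 24 h with 10 ng/ml doxycycline to express N-terminal eGFP-delta133p53alpha, then dosed 24 h at 37C without doxycycline; fixed, Hoechst-stained, GFP intensity by laser scanning cytometry, normalized to DMSO (0%) and 57.5 uM 5-azacytidine (100%).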

[2] = BET inhibitor-based combinations targeting novel dependencies in MECOM-rearranged (r) AML: SET-2 cell line (AID 2202231); details: SET-2 AML cells viability, CellTiter-Glo luminescence, 48 h; viability: stronger effect = lower value, concentration not given here; note: nearly all actives have a fitted effect of over 35% in size; note: potency is the fitted concentration of half-maximal effect;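 for viability: plate controls were DMSO treated cells for no effect and wells without cells for full effect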
Outline: (§1)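 Readout: CellTiter-Glo luminescence. Exposure: 48 h, 11 concentrations, 500 cells/well. Metric: AUC and within-line Z-AUC after DMSO/empty-well normalization.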

[3] = BET inhibitor-based combinations targeting novel dependencies in MECOM-rearranged (r) AML: HNT-34 cell line (AID 2202234); note: nearly all actives have a fitted effect of over 35% in size; note: potency is the fitted concentration of half-maximal effect;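 for viability (% of control): plate controls were vehicle wells for no effect and cell-free wells for full effect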
Outline: (§2)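 Seeding density was 500 cells/well, and drug exposure lasted 48 hr under standard culture conditions. Read-out used CellTiter-Glo reagent with a 15 min room-temperature incubation before luminescence measurement; AUC and Z-AUC summarize the normalized responses.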

[4] = BET inhibitor-based combinations targeting novel dependencies in MECOM-rearranged (r) AML: UCSD-AML1 cell line (AID 2202235); note: nearly all actives have a fitted effect of over 40% in size; note: potency is the fitted concentration of half-maximal effect;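 for viability (% of control): series mostly up to about 46 µM; plate controls were DMSO vehicle wells for no effect and blank wells for full effect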
Outline: as §2

[5] = BET inhibitor-based combinations targeting novel dependencies in MECOM-rearranged (r) AML: AML-191 cell line (AID 2202236; note: nearly all actives have a fitted effect of over 35% in size; note: potency is the fitted concentration of half-maximal effect;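 for viability (% of control): plate controls were vehicle wells for no effect and wells without cells for full effect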)
Outline: as §1

[6] = BET inhibitor-based combinations targeting novel dependencies in MECOM-rearranged (r) AML: AML-194 cell line (AID 2202237; note: nearly all actives have a fitted effect of over 40% in size; note: potency is the fitted concentration of half-maximal effect;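 for viability (% of control): plate controls were vehicle wells for no effect and wells without cells for full effect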)
Outline: as §1

[7] = BET inhibitor-based combinations targeting novel dependencies in MECOM-rearranged (r) AML: MV-4-11 cell line (AID 2202233); note: nearly all actives have a fitted effect of over 45% in size; note: potency is the fitted concentration of half-maximal effect;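 for viability, % of control: plate controls were DMSO for no effect and blank wells for full effect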
Outline: as §2

CCOc1cc(N)c(Cl)cc1C(=O)NCC1CN(Cc2ccc(F)cc2)CCO1 (centres undefined)
inactive: activation [1] -2.82% and 4.36% | viability [2] 105% | Potency [3] | Potency [4] | Potency [5] | Potency [6]

CCCCC(=O)O[C@]1(C(=O)CO)[C@@H](C)C[C@H]2[C@@H]3CCC4=CC(=O)C=C[C@]4(C)[C@@]3(F)[C@@H](O)C[C@@]21C
inactive: activation [1] 8.12% | viability [2] 109% | Potency [4]
active: Potency [3] 14.8 µM

N=C(N)c1ccc2cc(OC(=O)c3ccc(N=C(N)N)cc3)ccc2c1
active: Potency [4] 23.5 µM | Potency [5] 23.5 µM
inactive: activation [1] -10.5% | viability [2] 105%

CCn1cc(C(=O)O)c(=O)c2cc(F)c(N3CCN(C)CC3)cc21
inactive: activation [1] -2.51% and -35.6% | viability [2] 97.2% | Potency [3] | Potency [4] | Potency [5] | Potency [6]

NC(=O)c1ccc(-c2nc(-c3ccc4c(c3)OCCO4)c(-c3ccccn3)[nH]2)cc1
inactive: activation [1] -1.5% | viability [2] 104% | Potency [6]

CCN(CC)CCCC(C)Nc1nc(C)cc(Nc2ccc3nc(C)cc(N)c3c2)n1 (centres undefined)
active: Potency [7] 29.5 µM
inactive: activation [1] 4.87% | viability [2] 116% | Potency [4] | Potency [6]

CC(C)[C@H](O)C(=O)N[C@@H](C)C(=O)N[C@@H]1C(=O)N(C)CCc2ccccc21
inactive: activation [1] 28.1% | viability [2] 117% | Potency [7] | Potency [4] | Potency [5] | Potency [6]

COc1ccc(C(=O)CC(=O)c2ccc(C(C)(C)C)cc2)cc1
active: Potency [5] 20.9 µM
inactive: activation [1] -17.5% and -8.43% | viability [2] 107% | Potency [4]

COc1ccc(C[C@@H](C)[C@@H](C)Cc2ccc(OC)c(OC)c2)cc1OC
inactive: activation [1] 11.5% | Potency [3] | Potency [4] | Potency [6]
active: Potency [2] 18.6 µM | Potency [5] 18.6 µM

CCC(C)(C)C(=O)O[C@H]1C[C@@H](C)C=C2C=C[C@H](C)[C@H](CC[C@@H]3C[C@@H](O)CC(=O)O3)[C@H]21
inactive: activation [1] -16.4% and -15.4% | viability [2] 103% | Potency [5]
active: Potency [7] 18.6 µM

CCOC(=O)c1c(C)n(C)c2ccc(O)cc12
inactive: activation [1] 6.69% and -7.58% | viability [2] 110% | Potency [3] | Potency [4] | Potency [5] | Potency [6]

CC[C@@H]1C(=O)N(C)c2cnc(Nc3ccc(C(=O)NC4CCN(C)CC4)cc3OC)nc2N1C1CCCC1
inactive: activation [1] 7.53%
active: Potency [2] 0.468 µM | Potency [7] 0.105 µM | Potency [4] 0.105 µM | Potency [5] 0.166 µM | Potency [6] 0.332 µM

CN(C)c1ccc2cc(C(=O)N[C@@H](CCCN=C(N)CCl)C(=O)NCc3ccccc3)ccc2c1
inactive: activation [1] 2.27% | viability [2] 99.2% | Potency [7] | Potency [6]

NC(=O)c1ccc(I)c([N+](=O)[O-])c1
active: Potency [7] 16.6 µM
inactive: activation [1] 13.8% | viability [2] 105% | Potency [4] | Potency [6]

C[C@]12CC[C@@H]3c4ccc(O)cc4C[C@@H](CCCCCCCCCS(=O)CCCC(F)(F)C(F)(F)F)[C@H]3[C@H]1CC[C@H]2O (some centres undefined)
inactive: activation [1] -2.43% | Potency [6]
active: Potency [2] 4.68 µM | Potency [7] 9.34 µM

NCc1c[nH]c(=S)n1[C@H]1CCc2c(F)cc(F)cc2C1
inactive: activation [1] -19.4% | viability [2] 110% | Potency [7] | Potency [6]

CC(=O)O[C@]1(C(C)=O)CC[C@H]2[C@@H]3C=C(C)C4=CC(=O)CC[C@]4(C)[C@H]3CC[C@@]21C
inactive: activation [1] -26.8% | viability [2] 110% | Potency [4]
active: Potency [3] 18.6 µM

COC(=O)C[C@](O)(CCCC(C)(C)O)C(=O)O[C@@H]1C(OC)=C[C@]23CCCN2CCc2cc4c(cc2[C@H]13)OCO4
active: Potency [2] 0.148 µM | Potency [3] 0.0417 µM | Potency [4] 0.0148 µM | Potency [5] 0.059 µM
inactive: activation [1] -1.17%

COc1ccccc1C(=O)Nc1cc2c(cc1N1CCCCC1)n(C)c(=O)n2C
inactive: activation [1] -12.3% | viability [2] 101% | Potency [3] | Potency [4] | Potency [5] | Potency [6]

CC[C@@H](C)[C@H](NC(=O)[C@H](CC1CCCCC1)NC(=O)c1ccno1)C(=O)N1CCC2(CCc3ccccc32)CC1
inactive: activation [1] 0.928% and 1.43% | viability [2] 50.5% | Potency [7] | Potency [4] | Potency [6]

Cc1ccc(C(C)(O)c2nc3ccccc3s2)c(C)c1 (centres undefined)
inactive: activation [1] 5.91% | Potency [4] | Potency [5] | Potency [6]
active: Potency [2] 13.2 µM | Potency [7] 18.6 µM

O=P(O)(O)C(O)(Cn1ccnc1)P(=O)(O)O
inactive: activation [1] -20.1% | viability [2] 112% | viability, % of control [7] 141% [at 5.12 µM] | viability (% of control) [4] 117% [at 5.12 µM] | viability (% of control) [5] 112% [at 5.12 µM] | viability (% of control) [6] 119% [at 5.12 µM]

O=c1c(O)c(-c2ccc(O)cc2)oc2cc(O)cc(O)c12
inactive: activation [1] 36.9% | viability [2] 105% | Potency [6]
active: Potency [7] 9.34 µM | Potency [5] 14.8 µM
